# Article PMC7862700, “An all-to-all approach to the identification of sequence-specific readers for epigenetic DNA modifications on cytosine”
# Columns and labels:
# Assay in all cases: DAPPL (digital affinity profiling via proximity ligation, sequencing); 10 mM Tris-HCl pH 7.5, 50 mM NaCl, 1 mM DTT, 4% glycerol, room temperature, 30 min; GST-TFs on glutathione beads, 16-mer random dsDNA library, 0.1% formaldehyde crosslink after washing; high values mean tight binding
# [1] = biological target: T1, FLI1 (Homo sapiens, UniProt Q01543 1-452); conditions: protein: recombinant; tags: N-terminal GST; dsDNA, one strand shown
# T1 sequence: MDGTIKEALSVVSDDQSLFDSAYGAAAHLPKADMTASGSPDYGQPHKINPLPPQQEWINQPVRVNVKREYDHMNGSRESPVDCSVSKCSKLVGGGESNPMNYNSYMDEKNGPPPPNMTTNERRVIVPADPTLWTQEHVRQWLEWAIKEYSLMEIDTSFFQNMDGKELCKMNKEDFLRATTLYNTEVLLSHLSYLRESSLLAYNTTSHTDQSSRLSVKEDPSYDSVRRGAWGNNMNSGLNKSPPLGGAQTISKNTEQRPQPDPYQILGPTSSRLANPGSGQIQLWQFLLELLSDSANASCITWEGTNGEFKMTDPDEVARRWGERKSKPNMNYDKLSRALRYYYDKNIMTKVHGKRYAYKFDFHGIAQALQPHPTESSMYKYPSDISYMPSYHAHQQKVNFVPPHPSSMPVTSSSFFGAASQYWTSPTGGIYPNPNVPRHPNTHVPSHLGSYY
# Summary of the method: (§1)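 The binding signal reported is, for every hexamer, its read frequency for a factor over its read frequency for the tag-only sample. Reads came from pools of yeast-expressed, GST-fused human transcription factors on glutathione beads, barcoded with DNA and mixed with that sample, which were incubated with 200 nmole of a random double-stranded 16-mer DNA library in Tris/NaCl/DTT/glycerol buffer at room temperature for 30 min. After washing, the pools were crosslinked with 0.1% formaldehyde, proximity-ligated with BsaI/T4 ligase for 1 h at 37 °C, PCR-amplified and sequenced on an Illumina NextSeq500.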
# [2] = biological target: T2, ELK1 (Homo sapiens, UniProt P19419 1-428); conditions: protein: recombinant; tags: N-terminal GST; dsDNA, one strand shown
# T2 sequence: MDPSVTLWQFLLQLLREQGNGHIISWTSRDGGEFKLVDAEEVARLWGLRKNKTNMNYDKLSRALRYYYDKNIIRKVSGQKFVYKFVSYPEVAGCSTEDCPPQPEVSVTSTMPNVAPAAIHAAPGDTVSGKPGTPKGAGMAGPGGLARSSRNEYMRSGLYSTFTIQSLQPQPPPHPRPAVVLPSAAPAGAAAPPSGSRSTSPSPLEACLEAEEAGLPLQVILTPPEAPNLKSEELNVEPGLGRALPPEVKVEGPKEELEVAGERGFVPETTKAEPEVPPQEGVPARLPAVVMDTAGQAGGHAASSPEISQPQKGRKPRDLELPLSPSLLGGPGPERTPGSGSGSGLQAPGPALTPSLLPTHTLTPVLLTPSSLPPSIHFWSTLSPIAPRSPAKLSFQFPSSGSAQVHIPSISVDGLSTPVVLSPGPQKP
# Summary of the method: as §1
# [3] = biological target: T3, GABPA (Homo sapiens, UniProt Q06546 1-454); conditions: protein: recombinant; tags: N-terminal GST; dsDNA, one strand shown
# T3 sequence: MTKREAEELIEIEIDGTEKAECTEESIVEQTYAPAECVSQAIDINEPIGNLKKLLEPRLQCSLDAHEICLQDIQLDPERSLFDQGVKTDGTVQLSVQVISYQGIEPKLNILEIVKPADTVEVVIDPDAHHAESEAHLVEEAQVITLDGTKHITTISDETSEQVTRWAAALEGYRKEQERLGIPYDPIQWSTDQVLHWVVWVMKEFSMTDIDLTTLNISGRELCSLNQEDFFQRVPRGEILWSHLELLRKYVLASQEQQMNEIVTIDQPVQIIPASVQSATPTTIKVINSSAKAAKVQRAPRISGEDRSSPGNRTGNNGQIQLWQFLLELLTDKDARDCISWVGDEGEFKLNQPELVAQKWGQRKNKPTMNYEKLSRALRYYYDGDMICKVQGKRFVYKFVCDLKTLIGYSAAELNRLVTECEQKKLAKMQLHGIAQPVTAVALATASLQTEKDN
# Summary of the method: as §1
# [4] = biological target: T4, ERG (Homo sapiens, UniProt P11308 1-479); conditions: protein: recombinant; tags: N-terminal GST; dsDNA, one strand shown
# T4 sequence: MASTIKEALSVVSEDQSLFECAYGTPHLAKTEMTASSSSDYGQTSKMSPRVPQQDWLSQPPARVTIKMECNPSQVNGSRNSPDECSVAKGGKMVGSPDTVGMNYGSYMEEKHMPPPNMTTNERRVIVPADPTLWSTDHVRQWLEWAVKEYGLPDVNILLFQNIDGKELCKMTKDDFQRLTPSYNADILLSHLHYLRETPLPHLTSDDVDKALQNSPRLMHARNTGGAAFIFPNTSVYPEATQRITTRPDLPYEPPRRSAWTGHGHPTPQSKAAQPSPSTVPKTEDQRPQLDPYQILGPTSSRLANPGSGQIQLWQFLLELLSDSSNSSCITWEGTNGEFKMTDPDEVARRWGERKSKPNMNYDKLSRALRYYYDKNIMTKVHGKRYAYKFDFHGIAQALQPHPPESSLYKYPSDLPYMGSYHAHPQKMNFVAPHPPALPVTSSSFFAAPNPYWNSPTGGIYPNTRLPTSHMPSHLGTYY
# Summary of the method: as §1
# [5] = biological target: ELF1 (Homo sapiens, UniProt P32519 1-619); conditions: protein: recombinant; tags: N-terminal GST; dsDNA, one strand shown
# Sequence of ELF1 (P32519 whole entry): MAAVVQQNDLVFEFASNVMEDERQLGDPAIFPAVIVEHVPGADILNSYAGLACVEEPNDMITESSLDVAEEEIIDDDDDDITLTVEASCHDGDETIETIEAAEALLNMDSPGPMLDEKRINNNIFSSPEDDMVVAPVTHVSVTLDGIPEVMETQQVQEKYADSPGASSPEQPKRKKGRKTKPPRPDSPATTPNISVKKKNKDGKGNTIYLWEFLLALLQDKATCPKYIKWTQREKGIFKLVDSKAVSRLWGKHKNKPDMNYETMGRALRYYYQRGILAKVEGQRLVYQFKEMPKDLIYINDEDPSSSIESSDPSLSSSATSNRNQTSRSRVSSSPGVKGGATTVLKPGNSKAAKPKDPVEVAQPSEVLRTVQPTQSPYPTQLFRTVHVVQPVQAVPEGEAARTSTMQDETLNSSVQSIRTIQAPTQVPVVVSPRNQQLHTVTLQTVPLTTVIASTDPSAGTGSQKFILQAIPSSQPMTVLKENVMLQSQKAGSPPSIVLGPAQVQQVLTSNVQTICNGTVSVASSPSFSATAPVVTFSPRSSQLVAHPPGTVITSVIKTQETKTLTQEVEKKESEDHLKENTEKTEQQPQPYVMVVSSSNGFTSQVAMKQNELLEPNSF
# Summary of the method: as §1
# [6] = biological target: T5, EHF (Homo sapiens, UniProt Q9NZC4 1-300); conditions: protein: recombinant; tags: N-terminal GST; dsDNA, one strand shown
# T5 sequence: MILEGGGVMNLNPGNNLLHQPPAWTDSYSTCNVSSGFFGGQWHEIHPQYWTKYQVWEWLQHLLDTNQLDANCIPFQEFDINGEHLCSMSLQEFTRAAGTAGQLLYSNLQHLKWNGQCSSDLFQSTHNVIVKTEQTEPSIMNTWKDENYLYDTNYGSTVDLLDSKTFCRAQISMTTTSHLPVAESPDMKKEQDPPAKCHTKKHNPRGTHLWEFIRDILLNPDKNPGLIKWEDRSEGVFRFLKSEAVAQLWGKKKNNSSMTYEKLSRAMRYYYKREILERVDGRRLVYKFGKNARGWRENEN
# Summary of the method: as §1
# [7] = biological target: SPI1 (Homo sapiens, UniProt P17947 1-270); conditions: protein: recombinant; tags: N-terminal GST; dsDNA, one strand shown
# Summary of the method: as §1
# [8] = biological target: SPIB (Homo sapiens, UniProt Q01892 1-262); conditions: protein: recombinant; tags: N-terminal GST; dsDNA, one strand shown
# Sequence of SPIB (Q01892 whole entry): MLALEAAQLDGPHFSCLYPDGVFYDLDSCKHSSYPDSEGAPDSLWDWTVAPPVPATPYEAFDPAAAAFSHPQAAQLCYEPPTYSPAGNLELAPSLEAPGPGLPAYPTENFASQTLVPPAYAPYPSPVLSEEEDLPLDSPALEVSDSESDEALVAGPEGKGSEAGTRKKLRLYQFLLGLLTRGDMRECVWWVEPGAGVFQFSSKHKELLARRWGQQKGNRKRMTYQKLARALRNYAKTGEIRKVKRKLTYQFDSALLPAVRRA
# Summary of the method: as §1
# [9] = biological target: T6, ELK3 (Homo sapiens, UniProt P41970 1-407); conditions: protein: recombinant; tags: N-terminal GST; dsDNA, one strand shown
# T6 sequence: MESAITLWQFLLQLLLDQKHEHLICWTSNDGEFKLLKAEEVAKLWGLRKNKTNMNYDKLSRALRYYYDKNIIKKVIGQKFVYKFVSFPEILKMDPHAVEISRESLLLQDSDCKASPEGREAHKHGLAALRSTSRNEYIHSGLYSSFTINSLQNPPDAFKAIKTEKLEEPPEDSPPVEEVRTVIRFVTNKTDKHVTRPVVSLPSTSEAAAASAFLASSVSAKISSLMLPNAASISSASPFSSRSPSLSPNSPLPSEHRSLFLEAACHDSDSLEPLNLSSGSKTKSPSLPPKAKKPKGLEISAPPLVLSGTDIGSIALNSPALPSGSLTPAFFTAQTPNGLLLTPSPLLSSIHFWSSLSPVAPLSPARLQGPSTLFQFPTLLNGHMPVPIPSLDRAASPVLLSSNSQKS
# Summary of the method: as §1
# [10] = biological target: T7, FEV (Homo sapiens, UniProt Q99581 1-238); conditions: protein: recombinant; tags: N-terminal GST; dsDNA, one strand shown
# T7 sequence: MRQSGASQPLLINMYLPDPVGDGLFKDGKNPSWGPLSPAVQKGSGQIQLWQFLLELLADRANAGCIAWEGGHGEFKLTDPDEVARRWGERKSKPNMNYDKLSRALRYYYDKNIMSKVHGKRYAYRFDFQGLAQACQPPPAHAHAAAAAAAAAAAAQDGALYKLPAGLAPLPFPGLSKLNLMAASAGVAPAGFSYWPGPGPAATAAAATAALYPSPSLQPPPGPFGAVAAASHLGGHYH
# Summary of the method: as §1
# [11] = biological target: ETV5 (Homo sapiens, UniProt P41161 1-510); conditions: protein: recombinant; tags: N-terminal GST; dsDNA, one strand shown
# Sequence of ETV5 (P41161 whole entry): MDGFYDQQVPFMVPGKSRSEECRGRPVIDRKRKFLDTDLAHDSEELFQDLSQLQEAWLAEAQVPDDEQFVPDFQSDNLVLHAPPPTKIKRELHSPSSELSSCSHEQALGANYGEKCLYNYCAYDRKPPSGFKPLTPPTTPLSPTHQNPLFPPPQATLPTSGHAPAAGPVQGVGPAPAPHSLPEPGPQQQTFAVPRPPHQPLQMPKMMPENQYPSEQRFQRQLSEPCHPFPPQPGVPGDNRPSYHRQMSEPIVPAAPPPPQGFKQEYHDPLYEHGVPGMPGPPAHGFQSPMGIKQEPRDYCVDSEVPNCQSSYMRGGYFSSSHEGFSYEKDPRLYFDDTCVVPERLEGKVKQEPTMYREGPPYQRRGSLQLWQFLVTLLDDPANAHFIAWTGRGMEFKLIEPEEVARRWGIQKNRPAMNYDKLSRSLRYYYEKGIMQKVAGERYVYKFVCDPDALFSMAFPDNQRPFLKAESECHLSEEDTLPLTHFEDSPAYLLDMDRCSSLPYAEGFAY
# Summary of the method: as §1
# [12] = biological target: HSF1 (Homo sapiens, UniProt Q00613 1-529); conditions: protein: recombinant; tags: N-terminal GST; chain copies: 3; dsDNA, one strand shown
# Sequence of HSF1 (Q00613 whole entry): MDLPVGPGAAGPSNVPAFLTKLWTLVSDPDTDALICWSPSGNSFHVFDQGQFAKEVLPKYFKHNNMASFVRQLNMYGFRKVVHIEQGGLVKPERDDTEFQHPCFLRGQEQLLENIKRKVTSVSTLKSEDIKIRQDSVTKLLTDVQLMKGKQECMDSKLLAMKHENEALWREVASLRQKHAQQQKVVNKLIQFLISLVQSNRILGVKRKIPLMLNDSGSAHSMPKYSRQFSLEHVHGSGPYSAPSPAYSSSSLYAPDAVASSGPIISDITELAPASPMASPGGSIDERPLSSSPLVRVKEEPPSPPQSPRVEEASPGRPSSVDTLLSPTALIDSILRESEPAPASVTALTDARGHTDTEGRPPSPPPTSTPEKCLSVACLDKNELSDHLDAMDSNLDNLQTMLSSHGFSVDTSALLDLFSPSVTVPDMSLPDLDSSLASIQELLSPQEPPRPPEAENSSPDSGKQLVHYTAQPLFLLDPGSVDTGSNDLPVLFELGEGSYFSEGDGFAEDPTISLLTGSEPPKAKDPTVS
# Summary of the method: as §1
# [13] = biological target: T8, SPIC (Homo sapiens, UniProt Q8N5J4 1-248); conditions: protein: recombinant; tags: N-terminal GST; dsDNA, one strand shown
# T8 sequence: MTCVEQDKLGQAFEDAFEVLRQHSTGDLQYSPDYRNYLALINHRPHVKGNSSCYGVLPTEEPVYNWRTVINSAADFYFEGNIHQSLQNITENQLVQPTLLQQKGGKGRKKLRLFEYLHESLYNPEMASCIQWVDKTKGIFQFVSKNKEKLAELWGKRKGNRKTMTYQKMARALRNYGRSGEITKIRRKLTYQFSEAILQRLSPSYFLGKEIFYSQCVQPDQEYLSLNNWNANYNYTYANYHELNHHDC
# Summary of the method: as §1
# [14] = biological target: ELF4 (Homo sapiens, UniProt Q99607 1-663); conditions: protein: recombinant; tags: N-terminal GST; dsDNA, one strand shown
# Sequence of ELF4 (Q99607 whole entry): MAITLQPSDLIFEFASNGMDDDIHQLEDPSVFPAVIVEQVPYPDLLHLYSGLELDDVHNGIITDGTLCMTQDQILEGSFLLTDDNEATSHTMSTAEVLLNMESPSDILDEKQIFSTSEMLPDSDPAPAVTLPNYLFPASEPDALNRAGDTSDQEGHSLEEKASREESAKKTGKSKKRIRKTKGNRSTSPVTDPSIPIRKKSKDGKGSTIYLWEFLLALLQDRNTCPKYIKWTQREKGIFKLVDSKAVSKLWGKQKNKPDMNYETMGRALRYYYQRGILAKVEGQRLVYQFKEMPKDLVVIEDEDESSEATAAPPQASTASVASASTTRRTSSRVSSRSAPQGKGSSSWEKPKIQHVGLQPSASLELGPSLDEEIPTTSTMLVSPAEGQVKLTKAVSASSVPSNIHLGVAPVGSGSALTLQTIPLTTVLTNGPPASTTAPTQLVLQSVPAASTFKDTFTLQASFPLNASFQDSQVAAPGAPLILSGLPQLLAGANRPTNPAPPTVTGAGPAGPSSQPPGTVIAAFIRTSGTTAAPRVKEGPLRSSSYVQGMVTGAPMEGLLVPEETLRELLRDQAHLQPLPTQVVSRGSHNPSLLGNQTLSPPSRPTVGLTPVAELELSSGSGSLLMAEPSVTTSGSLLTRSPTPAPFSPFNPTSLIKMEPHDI
# Summary of the method: as §1
# [15] = biological target: T9, ELK4 (Homo sapiens, UniProt P28324-2 1-405); conditions: protein: recombinant; tags: N-terminal GST; dsDNA, one strand shown
# T9 sequence: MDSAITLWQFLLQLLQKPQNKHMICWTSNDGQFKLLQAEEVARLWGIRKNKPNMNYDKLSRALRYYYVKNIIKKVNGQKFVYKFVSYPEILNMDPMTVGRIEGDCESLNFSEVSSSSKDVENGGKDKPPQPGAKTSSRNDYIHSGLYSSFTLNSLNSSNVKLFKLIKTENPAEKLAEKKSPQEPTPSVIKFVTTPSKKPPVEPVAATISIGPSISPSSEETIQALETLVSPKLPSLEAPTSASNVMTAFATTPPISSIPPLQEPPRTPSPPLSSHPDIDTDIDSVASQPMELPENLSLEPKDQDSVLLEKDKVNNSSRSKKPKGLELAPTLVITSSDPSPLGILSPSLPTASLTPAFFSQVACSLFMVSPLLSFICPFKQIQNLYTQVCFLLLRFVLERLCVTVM
# Summary of the method: as §1
# [16] = biological target: T10, ETV2 (Homo sapiens, UniProt O00321 1-342); conditions: protein: recombinant; tags: N-terminal GST; dsDNA, one strand shown
# T10 sequence: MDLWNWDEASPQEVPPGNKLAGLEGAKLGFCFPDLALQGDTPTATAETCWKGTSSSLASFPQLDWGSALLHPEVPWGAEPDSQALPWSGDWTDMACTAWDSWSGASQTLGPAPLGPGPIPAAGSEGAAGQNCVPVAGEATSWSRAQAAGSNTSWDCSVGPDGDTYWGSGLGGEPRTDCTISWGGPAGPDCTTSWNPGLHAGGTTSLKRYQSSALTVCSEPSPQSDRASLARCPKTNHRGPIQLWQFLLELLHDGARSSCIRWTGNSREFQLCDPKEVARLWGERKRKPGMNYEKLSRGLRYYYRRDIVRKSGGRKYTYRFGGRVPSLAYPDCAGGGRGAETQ
# Summary of the method: as §1
# [17] = biological target: T11, ELF3 (Homo sapiens, UniProt P78545 1-371); conditions: protein: recombinant; tags: N-terminal GST; dsDNA, one strand shown
# T11 sequence: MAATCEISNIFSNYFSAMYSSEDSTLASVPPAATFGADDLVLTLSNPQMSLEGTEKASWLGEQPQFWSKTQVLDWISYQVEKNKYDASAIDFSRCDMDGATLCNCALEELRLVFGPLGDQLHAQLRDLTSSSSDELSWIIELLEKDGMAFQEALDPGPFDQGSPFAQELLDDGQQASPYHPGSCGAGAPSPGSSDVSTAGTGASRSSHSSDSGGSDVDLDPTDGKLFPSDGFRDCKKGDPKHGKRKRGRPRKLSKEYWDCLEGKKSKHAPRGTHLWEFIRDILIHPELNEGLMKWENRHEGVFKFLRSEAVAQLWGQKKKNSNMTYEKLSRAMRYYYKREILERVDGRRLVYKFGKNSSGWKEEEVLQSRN
# Summary of the method: as §1
# [18] = biological target: ETV1 (Homo sapiens, UniProt P50549 1-477); conditions: protein: recombinant; tags: N-terminal GST; dsDNA, one strand shown
# Sequence of ETV1 (P50549 whole entry): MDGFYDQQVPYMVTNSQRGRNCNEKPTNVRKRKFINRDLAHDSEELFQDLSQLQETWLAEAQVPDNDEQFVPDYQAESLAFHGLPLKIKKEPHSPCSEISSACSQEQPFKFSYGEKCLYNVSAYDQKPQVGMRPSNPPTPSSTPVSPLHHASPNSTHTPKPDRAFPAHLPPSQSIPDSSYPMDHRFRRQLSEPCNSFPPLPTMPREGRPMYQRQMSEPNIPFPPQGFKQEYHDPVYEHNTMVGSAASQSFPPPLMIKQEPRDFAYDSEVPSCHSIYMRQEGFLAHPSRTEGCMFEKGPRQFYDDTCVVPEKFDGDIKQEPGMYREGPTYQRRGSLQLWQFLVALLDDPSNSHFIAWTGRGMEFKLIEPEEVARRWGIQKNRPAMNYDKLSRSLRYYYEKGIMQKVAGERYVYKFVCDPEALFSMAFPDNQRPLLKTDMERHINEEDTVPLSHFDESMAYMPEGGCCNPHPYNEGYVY
# Summary of the method: as §1
sequence,measurement,setting,value
AACAGC,binding signal,[1],"1.1 fold enrichment (6-mer frequency, TF over GST control)"
same,binding signal,[2],"1.1 fold enrichment (6-mer frequency, TF over GST control)"
same,binding signal,[3],"1.17 fold enrichment (6-mer frequency, TF over GST control)"
same,binding signal,[4],"1.13 fold enrichment (6-mer frequency, TF over GST control)"
same,binding signal,[5],"1.12 fold enrichment (6-mer frequency, TF over GST control)"
same,binding signal,[6],"1.16 fold enrichment (6-mer frequency, TF over GST control)"
same,binding signal,[7],"1.11 fold enrichment (6-mer frequency, TF over GST control)"
same,binding signal,[8],"1.13 fold enrichment (6-mer frequency, TF over GST control)"
same,binding signal,[9],"1.17 fold enrichment (6-mer frequency, TF over GST control)"
same,binding signal,[10],"1.14 fold enrichment (6-mer frequency, TF over GST control)"
same,binding signal,[11],"1.09 fold enrichment (6-mer frequency, TF over GST control)"
same,binding signal,[12],"1 fold enrichment (6-mer frequency, TF over GST control)"
same,binding signal,[13],"1.05 fold enrichment (6-mer frequency, TF over GST control)"
same,binding signal,[14],"1.15 fold enrichment (6-mer frequency, TF over GST control)"
same,binding signal,[15],"1.2 fold enrichment (6-mer frequency, TF over GST control)"
same,binding signal,[16],"1.12 fold enrichment (6-mer frequency, TF over GST control)"
same,binding signal,[17],"1.1 fold enrichment (6-mer frequency, TF over GST control)"
same,binding signal,[18],"1.11 fold enrichment (6-mer frequency, TF over GST control)"
